In all, about 5,500 compounds went through this assay and about 2,000 (36%) were called active. Roughly 18% stayed inconclusive and do not appear here. Rule as the data show it: active = normalized growth mostly below about 0.91 (no sharp cut-off); inconclusive = no clear call, values can overlap the other calls; inactive = mostly above about 0.92. The list shows a part of the results.
Assay: chemical genetic growth profiling, strain panel (AID 1159580);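 also: tested at 20 µM; growth read once vehicle control cultures reached saturation at 30 °C; 1 = growth at the plate median or of vehicle wells; lower values mean less growth of the strain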
Settings: growth OD
[1] = S. cerevisiae deletion strains, locus YAL013W, strain DEP1, stronger effect = lower value
[2] = S. cerevisiae deletion strains, locus YNL128W, strain TEP1, stronger effect = lower value
[3] = S. cerevisiae deletion strains, locus YPL241C, strain CIN2, stronger effect = lower value

Measured: normalized growth

Nc1ncn(C2OC(CO)C(O)C2O)c(=O)n1 (stereo unspecified)
inactive: [1] 1.02 | S. cerevisiae deletion strains, locus YAL040C, strain CLN3, stronger effect = lower value 0.999 | S. cerevisiae deletion strains, locus YCL061C, strain MRC1 (second series), stronger effect = lower value 0.999 | S. cerevisiae deletion strains, locus YER002W, strain NOP16, stronger effect = lower value 0.997 | [2] 0.994 | S. cerevisiae deletion strains, locus YNL175C, strain NOP13, stronger effect = lower value 0.992 | S. cerevisiae deletion strains, locus YNL197C, strain WHI3, stronger effect = lower value 1.01 | S. cerevisiae deletion strains, locus YNL224C, strain SQS1, stronger effect = lower value 0.988 | S. cerevisiae deletion strains, locus YOR083W, strain WHI5 (second series), stronger effect = lower value 1 | [3] 1

NCCCCCCNS(=O)(=O)c1cccc2c(Cl)cccc12
inactive: [1] 1 | S. cerevisiae deletion strains, locus YBR021W, strain FUR4, stronger effect = lower value 1 | S. cerevisiae deletion strains, locus YBR229C, strain ROT2, stronger effect = lower value 0.982 | S. cerevisiae deletion strains, locus YCL029C, strain bik1, stronger effect = lower value 0.983 | S. cerevisiae deletion strains, locus YDL035C, strain GPR1, stronger effect = lower value 0.989 | S. cerevisiae deletion strains, locus YDL074C, strain BRE1, stronger effect = lower value 1.02 | S. cerevisiae deletion strains, locus YDL101C, strain DUN1, stronger effect = lower value 0.991 | S. cerevisiae deletion strains, locus YDL134C, strain PPH21, stronger effect = lower value 0.985 | S. cerevisiae deletion strains, locus YDL185W, strain tfp1, stronger effect = lower value 0.986 | S. cerevisiae deletion strains, locus YDL192W, strain arf1, stronger effect = lower value 0.996 | S. cerevisiae deletion strains, locus YDR101C, strain arx1, stronger effect = lower value 0.997 | S. cerevisiae deletion strains, locus YDR150W, strain NUM1, stronger effect = lower value 0.987 | S. cerevisiae deletion strains, locus YDR162C, strain NBP2, stronger effect = lower value 1.01 | S. cerevisiae deletion strains, locus YDR318W, strain mcm21, stronger effect = lower value 0.973 | S. cerevisiae deletion strains, locus YDR388W, stronger effect = lower value 0.99 | S. cerevisiae deletion strains, locus YDR502C, strain sam2, stronger effect = lower value 0.984 | S. cerevisiae deletion strains, locus YEL061C, strain CIN8, stronger effect = lower value 0.995 | S. cerevisiae deletion strains, locus YER110C, stronger effect = lower value 0.99 | S. cerevisiae deletion strains, locus YER155C, strain BEM2, stronger effect = lower value 1.01 | S. cerevisiae deletion strains, locus YER167W, strain BCK2, stronger effect = lower value 0.979 | S. cerevisiae deletion strains, locus YGL078C, strain dbp3, stronger effect = lower value 0.998 | S. cerevisiae deletion strains, locus YGL086W, strain mad1, stronger effect = lower value 0.958 | S. cerevisiae deletion strains, locus YGL248W, strain PDE1, stronger effect = lower value 0.968 | S. cerevisiae deletion strains, locus YGR078C, strain PAC10, stronger effect = lower value 1 | S. cerevisiae deletion strains, locus YGR135W, strain pre9, stronger effect = lower value 0.988 | S. cerevisiae deletion strains, locus YGR229C, strain SMI1, stronger effect = lower value 1.01 | S. cerevisiae deletion strains, locus YGR252W, strain gcn5, stronger effect = lower value 0.908 | S. cerevisiae deletion strains, locus YHR030C, strain SLT2, stronger effect = lower value 0.989 | S. cerevisiae deletion strains, locus YHR079C, strain IRE1 (second series), stronger effect = lower value 0.978 | S. cerevisiae deletion strains, locus YHR094C, strain hxt1, stronger effect = lower value 1 | S. cerevisiae deletion strains, locus YHR129C, strain ARP1, stronger effect = lower value 1 | S. cerevisiae deletion strains, locus YHR200W, strain rpn10, stronger effect = lower value 0.979 | S. cerevisiae deletion strains, locus YIL066C, strain RNR3, stronger effect = lower value 0.996 | S. cerevisiae deletion strains, locus YIL073C, strain SPO22, stronger effect = lower value 0.957 | S. cerevisiae deletion strains, locus YIL125W, strain kgd1, stronger effect = lower value 0.997 | S. cerevisiae deletion strains, locus YIR030C, strain dcg1, stronger effect = lower value 0.992 | S. cerevisiae deletion strains, locus YJL095W, strain BCK1, stronger effect = lower value 0.988 | S. cerevisiae deletion strains, locus YJL134W, strain LCB3, stronger effect = lower value 0.995 | S. cerevisiae deletion strains, locus YJL168C, strain set2, stronger effect = lower value 0.994 | S. cerevisiae deletion strains, locus YJL187C, strain SWE1 (second series), stronger effect = lower value 0.993 | S. cerevisiae deletion strains, locus YJR043C, strain POL32, stronger effect = lower value 0.971 | S. cerevisiae deletion strains, locus YJR075W, strain HOC1, stronger effect = lower value 1.02 | S. cerevisiae deletion strains, locus YKL009W, strain mrt4, stronger effect = lower value 0.953 | S. cerevisiae deletion strains, locus YKL068W, stronger effect = lower value 0.999 | S. cerevisiae deletion strains, locus YKL085W, strain MDH1 (second series), stronger effect = lower value 0.991 | S. cerevisiae deletion strains, locus YKL085W, strain MDH1, stronger effect = lower value 0.991 | S. cerevisiae deletion strains, locus YKL190W, strain CNB1, stronger effect = lower value 0.996 | S. cerevisiae deletion strains, locus YKR001C, strain vps1, stronger effect = lower value 0.983 | S. cerevisiae deletion strains, locus YLR039C, strain RIC1, stronger effect = lower value 1.01 | S. cerevisiae deletion strains, locus YLR058C, strain SHM2, stronger effect = lower value 0.988 | S. cerevisiae deletion strains, locus YLR102C, strain apc9, stronger effect = lower value 1 | S. cerevisiae deletion strains, locus YLR262C, strain YPT6, stronger effect = lower value 1.02 | S. cerevisiae deletion strains, locus YLR268W, strain sec22, stronger effect = lower value 0.999 | S. cerevisiae deletion strains, locus YLR330W, strain CHS5, stronger effect = lower value 0.997 | S. cerevisiae deletion strains, locus YLR342W, strain FKS1 (second series), stronger effect = lower value 0.935 | S. cerevisiae deletion strains, locus YLR371W, strain rom2, stronger effect = lower value 0.993 | S. cerevisiae deletion strains, locus YLR418C, strain cdc73, stronger effect = lower value 1 | S. cerevisiae deletion strains, locus YML016C, strain PPZ1, stronger effect = lower value 0.989 | S. cerevisiae deletion strains, locus YML032C, strain rad52, stronger effect = lower value 0.961 | S. cerevisiae deletion strains, locus YML124C, strain tub3, stronger effect = lower value 0.987 | S. cerevisiae deletion strains, locus YMR078C, strain ctf18, stronger effect = lower value 0.98 | S. cerevisiae deletion strains, locus YMR223W, strain ubp8, stronger effect = lower value 0.961 | S. cerevisiae deletion strains, locus YMR263W, strain SAP30, stronger effect = lower value 1.01 | S. cerevisiae deletion strains, locus YMR307W, strain GAS1, stronger effect = lower value 0.942 | S. cerevisiae deletion strains, locus YNL067W, strain RPL9B, stronger effect = lower value 1.01 | [2] 1.01 | S. cerevisiae deletion strains, locus YNL153C, strain GIM3, stronger effect = lower value 1 | S. cerevisiae deletion strains, locus YNL233W, strain BNI4, stronger effect = lower value 0.996 | S. cerevisiae deletion strains, locus YNL250W, strain rad50, stronger effect = lower value 0.981 | S. cerevisiae deletion strains, locus YNL271C, strain bni1, stronger effect = lower value 0.997 | S. cerevisiae deletion strains, locus YNL298W, strain CLA4, stronger effect = lower value 0.983 | S. cerevisiae deletion strains, locus YNL307C, strain MCK1, stronger effect = lower value 0.965 | S. cerevisiae deletion strains, locus YNL322C, strain KRE1, stronger effect = lower value 0.995 | S. cerevisiae deletion strains, locus YNR052C, strain pop2, stronger effect = lower value 0.974 | S. cerevisiae deletion strains, locus YOL006C, strain TOP1, stronger effect = lower value 0.955 | S. cerevisiae deletion strains, locus YOL012C, strain htz1 0.747 | S. cerevisiae deletion strains, locus YOL147C, strain pex11, stronger effect = lower value 0.994 | S. cerevisiae deletion strains, locus YOR061W, strain CKA2, stronger effect = lower value 0.995 | S. cerevisiae deletion strains, locus YOR069W, strain VPS5, stronger effect = lower value 0.988 | S. cerevisiae deletion strains, locus YOR136W, strain idh2, stronger effect = lower value 0.991 | S. cerevisiae deletion strains, locus YOR144C, strain elg1, stronger effect = lower value 0.993 | S. cerevisiae deletion strains, locus YOR184W, strain ser1, stronger effect = lower value 0.961 | S. cerevisiae deletion strains, locus YOR316C, strain cot1, stronger effect = lower value 0.986 | S. cerevisiae deletion strains, locus YPL055C, strain LGE1, stronger effect = lower value 1.04 | [3] 0.998 | S. cerevisiae deletion strains, locus YPR119W, strain clb2, stronger effect = lower value 1 | S. cerevisiae deletion strains, locus YPR141C, strain kar3, stronger effect = lower value 0.999 | S. cerevisiae deletion strains, locus YPR163C, strain tif3, stronger effect = lower value 0.985 | S. cerevisiae deletion strains, locus YPR167C, strain met16, stronger effect = lower value 0.986 | S. cerevisiae deletion strains, strain wtn01, stronger effect = lower value 0.981 | S. cerevisiae strains, strain wild type, stronger effect = lower value 0.997
